The record followed here is PubChem BioAssay (NCATS).

The target in assay [1] is Calcium and integrin-binding protein 1 (Homo sapiens) (UniProt Q99828). The experiment in a line: Primary qHTS for Identification of Calcium Integrin Binding Protein 1 (CIB1) Competitor (AID 1508620).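 Also: GST tagged CIB1 binding a fluorescein labelled alphaIIb integrin peptide tracer; top concentration of the series differs between compounds.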 The method, boiled down: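 Fluorescence polarization competition: CIB1-GST (1 uM final) preincubated with compound 15 min at room temperature, then FITC-labeled alphaIIb peptide (100 nM final) added for another 15 min. Polarization read at Ex 480/Em 540.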

For assay [2], the target named is Cytochrome P450 2D6 (Homo sapiens) (UniProt P10635). The experiment in a line: Cytochrome P450 family 2 subfamily D member 6 (CYP2D6) small molecule antagonists: luciferase biochemical (cell-free) qHTS assay (AID 1645840; active = well fitted curve in the direction sought with a large enough effect in the repeat runs; an effect the other way counts as inactive or inconclusive; also: nearly all actives have a fitted effect of over 55% in size; also: potency is read from the fitted curve at half-maximal effect). The gist of the method: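 P450-Glo luminescent screen: recombinant CYP2D6 enzyme–proluciferin substrate mix preincubated with compound 10 min at room temperature, then NADPH regeneration added for 1 h at room temperature. Detection reagent added for 20 min; luciferin light read as relative luminescence units.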
For orientation: qHTS replaces the single test concentration by a dilution series.

The nature of assay [3]: Primary qHTS for inhibitors of nuclear receptor binding SET domain protein 2 (NSD2) in an isogenic RCH-ACV NSD2 p.E1099K mutant (9B) (AID 1645876). Also: nearly all actives have a fitted effect of over 70% in size. Also: potency is read from the fitted curve at half-maximal effect.
Assay [4] can be described thus: Primary qHTS for inhibitors of nuclear receptor binding SET domain protein 2 (NSD2) in an RCH-ACV wild type WT cells (2C) (AID 1645877). Also: nearly all actives have a fitted effect of over 70% in size. Also: potency is read from the fitted curve at half-maximal effect.
Assay [5] concerns the target N-terminal Xaa-Pro-Lys N-methyltransferase 1 (Homo sapiens) (UniProt Q9BV86). The experiment in a line: Confirmatory qHTS for Inhibitors of N-terminal methyltransferase 1 (NTMT1): MTaseGlo Assay (AID 1645874). Also: nearly all actives have a fitted effect of over 65% in size. Also: potency is read from the fitted curve at half-maximal effect. The gist of the method: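 Preincubation of NTMT1 (125 nM) plus SAM (100 uM) with test compounds lasted 15 min; methylation of 1 uM SPKRIA then proceeded 30 min in the dark at room temperature. Luciferase signal reported SAH produced.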

For assay [6], the target named is Cytochrome P450 2C9 (Homo sapiens) (UniProt P11712). The experiment in a line: Cytochrome P450 family 2 subfamily C member 9 (CYP2C9) small molecule antagonists: luciferase biochemical (cell-free) qHTS assay (AID 1645842; active = well fitted curve in the direction sought with a large enough effect in the repeat runs; an effect the other way counts as inactive or inconclusive; also: nearly all actives have a fitted effect of over 55% in size; also: potency is read from the fitted curve at half-maximal effect). The method, boiled down:
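Luminescence, after 20 min with luciferin detection reagent, reflected CYP2C9 turnover during a 1 h NADPH-driven reaction at 37C. Enzyme-substrate mix contained 0.4% bovine serum albumin and was preincubated with compound 10 min at room temperature.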

“And” between values parts separate entries of the source, which are not always exact repeats. Identical values can stand only once. Results filed as inconclusive are left out. The source made the active and inactive calls. Unless noted, calls follow the shape of the dose curve; as a rule, active = well fitted curve in the direction sought with a large enough effect; inconclusive = small, poorly fitted or top-dose-only effect, or another doubt; inactive = no such curve, though single readings can be large; an effect the other way counts as inactive or inconclusive.

Cytochrome P450 2C9 (Homo sapiens), sequence (P11712 whole entry, looked up): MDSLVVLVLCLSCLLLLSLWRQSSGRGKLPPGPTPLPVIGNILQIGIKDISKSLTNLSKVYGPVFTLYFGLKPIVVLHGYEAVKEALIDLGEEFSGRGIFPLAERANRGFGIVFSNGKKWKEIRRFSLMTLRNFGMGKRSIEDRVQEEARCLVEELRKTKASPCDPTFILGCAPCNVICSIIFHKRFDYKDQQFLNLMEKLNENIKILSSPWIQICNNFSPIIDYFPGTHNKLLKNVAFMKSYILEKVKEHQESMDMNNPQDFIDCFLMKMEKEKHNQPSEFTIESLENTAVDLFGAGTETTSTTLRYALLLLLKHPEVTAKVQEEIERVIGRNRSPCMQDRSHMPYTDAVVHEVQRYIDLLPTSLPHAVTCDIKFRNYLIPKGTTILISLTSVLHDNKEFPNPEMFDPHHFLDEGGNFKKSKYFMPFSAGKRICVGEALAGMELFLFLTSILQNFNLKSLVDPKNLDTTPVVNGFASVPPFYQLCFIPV
Calcium and integrin-binding protein 1 (Homo sapiens), sequence (Q99828 whole entry, looked up): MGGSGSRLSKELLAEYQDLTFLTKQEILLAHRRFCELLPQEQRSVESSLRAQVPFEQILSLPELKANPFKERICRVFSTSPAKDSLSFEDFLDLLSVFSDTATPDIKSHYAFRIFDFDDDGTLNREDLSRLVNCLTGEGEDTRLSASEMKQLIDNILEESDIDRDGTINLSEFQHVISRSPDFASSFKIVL
Cytochrome P450 2D6 (Homo sapiens), sequence (P10635 whole entry, looked up): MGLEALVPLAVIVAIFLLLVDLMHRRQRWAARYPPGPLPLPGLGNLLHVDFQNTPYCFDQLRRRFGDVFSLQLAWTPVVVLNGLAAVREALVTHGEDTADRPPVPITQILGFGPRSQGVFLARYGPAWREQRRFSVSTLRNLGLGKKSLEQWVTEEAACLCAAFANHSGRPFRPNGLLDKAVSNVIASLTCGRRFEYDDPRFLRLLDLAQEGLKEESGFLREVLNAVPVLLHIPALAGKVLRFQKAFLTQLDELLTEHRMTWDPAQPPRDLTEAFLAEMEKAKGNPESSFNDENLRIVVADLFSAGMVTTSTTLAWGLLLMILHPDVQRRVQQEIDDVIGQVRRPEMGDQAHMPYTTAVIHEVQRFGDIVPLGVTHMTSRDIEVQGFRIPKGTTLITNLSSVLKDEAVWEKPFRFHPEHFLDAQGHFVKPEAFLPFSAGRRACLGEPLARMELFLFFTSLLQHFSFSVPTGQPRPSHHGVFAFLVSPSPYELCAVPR
N-terminal Xaa-Pro-Lys N-methyltransferase 1 (Homo sapiens), sequence (Q9BV86 whole entry, looked up): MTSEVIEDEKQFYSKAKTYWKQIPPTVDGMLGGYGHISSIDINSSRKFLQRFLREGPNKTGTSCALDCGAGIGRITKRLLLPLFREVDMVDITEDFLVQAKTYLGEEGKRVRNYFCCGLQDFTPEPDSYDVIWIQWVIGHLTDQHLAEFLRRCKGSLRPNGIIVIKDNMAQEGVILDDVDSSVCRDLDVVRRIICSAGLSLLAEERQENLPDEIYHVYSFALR

Take `CC(C)NCCCn1c(Sc2cc3c(cc2I)OCO3)nc2c(N)ncnc21`: in assay [1], the Potency entry was “inactive”. In addition, the Potency in assay [2] is 0.536 µM (active); in assay [3] it was 0.365 µM (active); in assay [4], 0.325 µM (active).

For `CC#CCn1c(N2CCCC(N)C2)nc2c1c(=O)n(Cc1nc(C)c3ccccc3n1)c(=O)n2C` (stereo not drawn), the Potency entry in assay [1], in assay [2], in assay [3] and in assay [4] was “inactive” each time.

On to `O=c1[nH]c2ccccc2n1CCN1CCN(c2cccc(C(F)(F)F)c2)CC1`, for which the Potency entry in assay [1] and in assay [4] was “inactive” in each case. In assay [2], the Potency was 7.56 µM (active).

For `Cn1c(SCC(=O)N2CCC[C@H]2C(=O)Nc2ccccc2-c2ccccc2)nc2ccccc21`, the Potency result in assay [1] and in assay [4] was “inactive” each time. Besides, the Potency in assay [2] is 16.9 µM (active).

With `CCN1CCN(Cc2ccc(NC(=O)c3ccc(C)c(Oc4ccnc5[nH]ccc45)c3)cc2C(F)(F)F)CC1`, the Potency entry in assay [1] was “inactive”. Moreover, the Potency in assay [2] was 10.7 µM (active); in assay [3], 0.713 µM (active); in assay [4] it was 0.713 µM (active).

As to `CN1CCN(S(=O)(=O)c2ccc(-c3cnc(N)c(C(=O)Nc4cccnc4)n3)cc2)CC1`, the Potency entry in assay [1] and in assay [2] was “inactive” in each case. Further, the Potency in assay [3] and in assay [4] was 0.317 µM (active) in each case.

Take `C#Cc1cccc(Nc2nc3cc(C(=O)O)ccc3c3cncnc23)c1`: the Potency result in assay [1] and in assay [2] was “inactive” in each case. Further, the Potency in assay [3] is 4.09 µM (active); in assay [4], 2.58 µM (active).

In the case of `C[C@H](CN(C)C)Oc1nc(Nc2cc3cccc(Cl)c3cn2)cnc1C#N`, in assay [1], the Potency entry was “inactive”. Further, the Potency in assay [2] is 0.674 µM (active); in assay [3], 459 nM (active) and 934 nM (active); in assay [4], 409 nM (active) and 934 nM (active).

With `O=C(NCC1CCN(Cc2cccc(Cl)c2)CC1)[C@@H]1CCCN(c2ncnc3c2nc2n3CCCC2)C1`, the Potency result in assay [1], in assay [3] and in assay [4] was “inactive” throughout. The Potency in assay [2] is 15.1 µM (active).

As for `COc1ccc(CCCN2CCC(COC(c3ccccc3)c3ccccc3)CC2)cc1`, in assay [1], the Potency entry was “inactive”. The figures for the Potency in assay [2] and in assay [4] were 0.0535 µM (active) and 16.3 µM (active), respectively.

Turning to `O=C(Nc1ccccc1Cl)c1cnc2ccc(C3CCNCC3)cn12`, the Potency entry in assay [1] and in assay [2] was “inactive” in each case. The values for the Potency in assay [3] and in assay [4] were 1.29 µM (active) and 2.3 µM (active), respectively.

On to `Cc1ccc(N2CCN(CCC3NC(=O)c4ccccc43)CC2)cc1C` (stereo not drawn), for which the Potency result in assay [1], in assay [2], in assay [3] and in assay [4] was “inactive” in each case.

Consider `COc1ccc2cc3c(NC(=O)c4ccco4)nn(C)c3nc2c1`, for which the Potency entry in assay [5] was “inactive”.

On to `O=C(O)c1cc(N(Cc2ccc(C3CCCCC3)cc2)C(=O)c2ccc(Oc3ccccc3)cc2)ccc1O`, for which the Potency in assay [5] is 30.8 µM (active).

On to `O=C(NCc1nc2ccccc2c(=O)n1-c1ccc(F)cc1)Nc1ccc(Cl)c(C(F)(F)F)c1`, for which, in assay [3], the Potency was 25.8 µM (active).

Take `COc1ccc(N(C(=O)Nc2c(C)cccc2C)c2cc(Nc3ccc(N4CCN(C)CC4)cc3)ncn2)c(OC)c1`: the Potency in assay [3] is 10.3 µM (active).

`COc1ccc(C2(CNC(=O)c3ccc(NC(=O)c4ccco4)cc3)CCOCC2)cc1`: the Potency entry in assay [1], in assay [6], in assay [3] and in assay [4] was “inactive” in each case.

As for `CCn1c(=O)c(-c2ccc(Cl)cc2Cl)cc2cnc(Nc3ccc(N4CCNCC4)c(F)c3)nc21`, the Potency entry in assay [1] and in assay [6] was “inactive” each time. In addition, the Potency in assay [3] was 290 nM (active) and 662 nM (active); in assay [4] it was 728 nM (active) and 742 nM (active).

For the compound `Cc1nc(Nc2cnn(C3CCNCC3)c2)nc2c1N(C)C(=O)c1cc3ccccc3cc1N2C`, the Potency result in assay [1] is “inactive”. Moreover, the values for the Potency in assay [6], in assay [3] and in assay [4] were 1.07 µM (active), 5.15 µM (active) and 2.05 µM (active), respectively.

As to `Cc1ccc(O)cc1Nc1ccnc(Nc2cccc(C(N)=O)c2)n1`, the Potency entry in assay [1] was “inactive”. Besides, the values for the Potency in assay [6], in assay [3] and in assay [4] were 1.9 µM (active), 4.59 µM (active) and 4.09 µM (active), respectively.

With `CCOC(=O)c1cnc2ccc(-c3cncc(NS(=O)(=O)c4ccccc4)c3)cn12`, the Potency result in assay [1] was “inactive”. The Potency in assay [6] was 0.134 µM (active); in assay [3], 0.29 µM (active); in assay [4] it was 0.258 µM (active).

Regarding `CCN(CC)C(=O)C(c1ccccc1)N1CCN(c2ccc(NC(=O)c3ccccc3-c3cccnc3)cc2F)CC1` (stereo not drawn), the Potency entry in assay [1], in assay [3] and in assay [4] was “inactive” throughout. Moreover, the Potency in assay [6] was 9.52 µM (active).

In the case of `O=C(N[C@H]1CCC[C@H](CO)C1)C1CCN(c2nc3cc(Cl)c(-c4ccc(Cl)cc4)cc3o2)CC1`, the Potency result in assay [1] and in assay [6] was “inactive” in each case. Besides, the values for the Potency in assay [3] and in assay [4] were 20.5 µM (active) and 16.3 µM (active), respectively.

`OC(CC1c2ccccc2-c2cncn21)C1CCCCC1` (stereo not drawn): in assay [1], the Potency result was “inactive”. Moreover, the Potency is 2.68 µM (active) in assay [6] and 23 µM (active) in assay [3].

Consider `CCCCCCOC(=O)/N=C(\N)c1ccc(NCc2nc3cc(C(=O)N(CCC(=O)OCC)c4ccccn4)ccc3n2C)cc1`, for which the Potency result in assay [1] and in assay [6] was “inactive” in each case. Besides, the results for the Potency in assay [3] and in assay [4] were 20.5 µM (active) and 16.3 µM (active), respectively.

Take `Cc1ccccc1C(C(=O)NC1CCCCC1)N(C(=O)Cn1cnc2ccccc21)c1cccc(F)c1` (stereo not drawn): the Potency result in assay [1] is “inactive”. Further, the Potency in assay [6] was 16.9 µM (active); in assay [3], 12.9 µM (active); in assay [4] it was 23 µM (active).

`CCCCc1c(-c2ccc(OC)cc2)[nH]c2nccnc12`: the Potency result in assay [1] and in assay [6] was “inactive” each time. Moreover, in assay [3], the Potency is 3.65 µM (active).

In the case of `CC(C)c1ccccc1OC(=O)NCCc1ccc2ccccc2c1`, the Potency entry in assay [1], in assay [3] and in assay [4] was “inactive” each time. In addition, the Potency in assay [6] was 0.952 µM (active).

Regarding `O=C(Nc1ccc2[nH]nc(-c3ccncc3)c2c1)[C@@H]1CCN(CC(=O)N2CCN(c3ccc(-c4ncccn4)cc3)CC2)C1`, in assay [1], the Potency result is “inactive”. Also, the Potency in assay [6] is 6.74 µM (active) and 1.69 µM (active); in assay [3], 9.16 µM (active) and 14.8 µM (active); in assay [4], 10.3 µM (active) and 11.8 µM (active).

Turning to `CC(=O)NC(C)c1cnc(-c2cnc(Oc3ccc(OC(C)C)cc3)s2)s1` (stereo not drawn), the Potency entry in assay [1] was “inactive”. Besides, the Potency in assay [6] is 9.52 µM (active); in assay [3], 10.3 µM (active); in assay [4], 8.17 µM (active).
